The text below walks through data of PubChem BioAssay (Tox21).

Where “and” joins values, the source holds several entries; their conditions need not be identical. Equal entries are not always repeated. Results filed as inconclusive are left out. Where a structure was tested more than once in an assay, its records may differ in their call. Calls of active or inactive are those of the source. Unless noted, the call rests on the fitted dose curve.

Test [1] concerns the target Gonadotropin-releasing hormone receptor (Homo sapiens) (UniProt P30968). The test is described as follows: Human gonadotropin-releasing hormone receptor (GnRHR) small molecule agonists, calcium flux assay in GnRHR-HEK293 cells (AID 1920063). Further: nearly all actives have a fitted effect of over 35% in size. The gist of the method: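 We seeded human GnRHR-expressing HEK293 cells for 18 hours, loaded them with calcium dye for an hour at 37 C, added test compounds, and recorded fluorescence intensity kinetically for three minutes.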
Background: Calcium assays in cells follow changes in intracellular calcium, usually with a dye or a luminescent sensor.

Test [2] addresses KiSS-1 receptor (Homo sapiens) (UniProt Q969F8). The test is described as follows: Human kisspeptin (KISS1R) small molecule agonists, calcium flux assay in KISS1R-HEK293 cells (AID 1920064; active means well fitted activation curve with a large enough effect in the repeat runs). The method, boiled down:
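Kinetic calcium assay, 1 s sampling over 3 min at Ex/Em 480/540, in HEK293 cells engineered with human KISS1R; compounds delivered in DMSO after 1 h dye loading.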

Test [3] can be described thus: p53 small molecule agonists, cell-based qHTS assay with human liver microsomes: qHTS cell viability counter screen (AID 1963579). Further: nearly all actives have a fitted effect of over 45% in size. Further: potency means the concentration at half of the fitted maximal effect. The method, boiled down: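 Viability of p53RE-bla cells is measured as CellTiter-Glo luminescence following a 16 h, 37 C incubation with compound, liver microsomes from human donors and NADPH.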
Test [4] in a line: p53 small molecule agonists, cell-based qHTS assay with rat liver microsomes: qHTS cell viability counter screen (AID 1963580). Further: nearly all actives have a fitted effect of over 45% in size. Further: potency means the concentration at half of the fitted maximal effect. The method, boiled down: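 Intracellular ATP, by CellTiter-Glo luminescence, defines viability. HCT-116 p53RE-bla cells, 4,000 per well, were compound-treated in the presence of rat liver microsomes and NADPH for 16 h at 37 C.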
(In general: In qHTS, concentration-response curves come from the screen itself.)

A short description of test [5]: p53 small molecule agonists, cell-based qHTS assay: qHTS cell viability counter screen (AID 1963581). Further: nearly all actives have a fitted effect of over 45% in size. Further: potency means the concentration at half of the fitted maximal effect. The gist of the method: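 Following 5 h attachment, HCT-116 p53RE-bla cells took up compound for 16 h at 37 C; the reporter was read with B/G FRET substrate (2 h RT), and viability then via CellTiter-Glo ATP luminescence.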
The target of test [6] is 5-hydroxytryptamine receptor 2A (Homo sapiens) (UniProt P28223). The test is described as follows: 5-hydroxytryptamine receptor 2A (HTR2A) small molecule antagonists, cell-based qHTS assay (AID 1963586). Further: nearly all actives have a fitted effect of over 45% in size. The gist of the method:
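Antagonist-mode intracellular calcium assay: DOI (4 nM) added after 5 min compound pre-incubation at room temperature to dye-loaded HTR2A-CHO cells. Fluorescence followed for 3 min, sampled every second.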

For test [7] the target is unchanged. The test is described as follows: 5-hydroxytryptamine receptor 2A (HTR2A) small molecule agonists, cell-based qHTS assay (AID 1963587). Further: nearly all actives have a fitted effect of over 30% in size. The gist of the method:
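Kinetic calcium-flux fluorescence (2 min, 1 sec intervals) after compound addition in agonist mode. HTR2A-CHO cells were cultured 18 h, then dye-loaded 1 h at 37 C.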

The target in test [8] is Muscarinic acetylcholine receptor M1 (Homo sapiens) (UniProt P11229). The test is described as follows: Cholinergic receptor muscarinic 1 (CHRM1) small molecule antagonists, cell-based qHTS assay (AID 1963588). Further: nearly all actives have a fitted effect of over 40% in size. The gist of the method:
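CHRM1-CHO calcium-flux assay, antagonist mode. Cells were seeded 18 h, dye-loaded 1 h at 37 C and given compound for 5 min at RT, then acetylcholine was added at 50nM. FDSS fluorescence was read 3 min; 15 concentrations, three runs.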

A short description of test [9]: cAMP Responsive Elements (CRE) small molecule agonists, cell-based qHTS assay (AID 1963590). The method, boiled down: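 A CRE-responsive beta-lactamase reporter in HEK 293T cells was used. Treatment ran 3 h at 37 C; detection used LiveBLAzer B/G FRET substrate for 2 h at room temperature.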
Test [10] is described as follows: cAMP Responsive Elements (CRE) small molecule antagonists, cell-based qHTS assay (AID 1963591; active means well fitted inhibition curve with a large enough effect in the signal ratio in the repeat runs, not every such curve was filed as active; the % refers to the signal ratio). The gist of the method:
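HEK293T cells carrying a CRE-driven beta-lactamase reporter receive compound and NKH477 (0.25 uM final) for 3 h. Fluorescence from LiveBLAzer B/G FRET substrate is read after 2 h at room temperature.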

The nature of test [11]: p53 small molecule agonists, cell-based qHTS assay with human liver microsomes (AID 1963577).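 Further: p53 response element beta-lactamase reporter cells with liver microsomes plus NADPH.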 The gist of the method:
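HLM-supplemented p53RE-bla reporter assay: 16 h compound exposure at 37 C, microsomes and NADPH each 0.5 mg/mL final, read by fluorescence intensity.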

Test [12] in a line: p53 small molecule agonists, cell-based qHTS assay (AID 1963582; active means well fitted activation curve with a large enough effect in the signal ratio in the repeat runs, not every such curve was filed as active; the % refers to the signal ratio). The gist of the method:
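In this cell-based concentration-response screen, a p53 response element drives beta-lactamase; cells received DMSO-borne compounds after 5 h culture and were incubated a further 16 h before FRET substrate development.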

The target in test [13] is Beta-2 adrenergic receptor (Homo sapiens) (UniProt P07550). The test is described as follows: Adrenergic beta2 receptor (ADRB2) small molecule antagonists, cell-based qHTS assay (AID 1963592). Further: series mostly up to about 92 µM; nearly all actives have a fitted effect of over 50% in size. The gist of the method: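 Cells (CHO, stable ADRB2 overexpression) incubated 18-20hr at 37C; compounds added from DMSO; agonist mix (1nM isoproterenol, 100uM IBMX, 25uM Ro-20-1724) added; 0.5hr RT; d2-cAMP and anti-cAMP-cryptate added; 1hr RT; 665/615 nm read.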

For test [14], the target named is D(2) dopamine receptor (Homo sapiens) (UniProt P14416). The test is described as follows: Dopamine D2 receptor (DRD2) small molecule agonists, cell-based qHTS assay (AID 1963594). Further: nearly all actives have a fitted effect of over 35% in size. Further: potency means the concentration at half of the fitted maximal effect. The method, boiled down:
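cAMP accumulation in DRD2-HEK293 cells measured by HTRF after 1 h detection; compounds added 10 min before NKH477 (200nM […]) forskolin-analogue stimulation, 30 min at room temperature, with Ro20-1724 present at 0.1 mM final.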

Test [15] has the same target. The test is described as follows: Dopamine D2 receptor (DRD2) small molecule antagonists, cell-based qHTS assay (AID 1963595; active means well fitted inhibition curve with a large enough effect in the signal ratio in the repeat runs, with a control signal flat; the % refers to the signal ratio; further: potency means the concentration at half of the fitted maximal effect). The method, boiled down: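 Human DRD2 antagonist qHTS measuring cAMP by HTRF. The cells are exposed to compound for 10 min, then to NKH477 (200 nM) and quinpirole (12 nM) for 30 min at RT, with Ro20-1724 (0.1 mM) present throughout.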
Test [16] can be described thus: G protein-coupled receptor (GPCR) small molecule agonists, calcium flux assay: HEK293 wild type cell line counter screen (AID 1920065). The method, boiled down:
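Calcium-sensitive dye, loaded 1 h at 37 C into cells cultured 18 h, reports compound-evoked calcium release as fluorescence (Ex/Em 480/540), measured over 3 min. Agonist mode; 15-point titrations, triplicate.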

The target of test [17] is Beta-2 adrenergic receptor (Homo sapiens) (UniProt P07550). The test is described as follows: Adrenergic beta2 receptor (ADRB2) small molecule agonists, cell-based qHTS assay (AID 1963593).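 Further: CHO cells stably overexpressing human ADRB2.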 The gist of the method:
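CHO cells stably over-expressing ADRB2 were plated overnight at 37C, then dosed with compounds plus a stimulation mix containing 100uM IBMX and 25uM Ro-20-1724 for 0.5hr at room temperature. cAMP was measured by HTRF competition, 1hr.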

Test [18] deals with Muscarinic acetylcholine receptor M1 (Homo sapiens) (UniProt P11229). The test is described as follows: Cholinergic receptor muscarinic 1 (CHRM1) small molecule agonists, cell-based qHTS assay (AID 1963589). Further: nearly all actives have a fitted effect of over 35% in size. The method, boiled down: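 Measures agonist-induced intracellular calcium rise. Stable human CHRM1 CHO line, 1 h dye load at 37 C, compounds from DMSO, kinetic fluorescence read.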

Test [19] in a line: p53 small molecule agonists, cell-based qHTS assay with rat liver microsomes (AID 1963578). The gist of the method:
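Quantitative HTS of the Tox21 10K library: p53RE-bla cells, rat liver microsomes plus NADPH at 0.5 mg/mL final each, 16 h at 37 C, beta-lactamase fluorescence detection.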

Chain of Muscarinic acetylcholine receptor M1 (Homo sapiens) (P11229 whole entry, looked up): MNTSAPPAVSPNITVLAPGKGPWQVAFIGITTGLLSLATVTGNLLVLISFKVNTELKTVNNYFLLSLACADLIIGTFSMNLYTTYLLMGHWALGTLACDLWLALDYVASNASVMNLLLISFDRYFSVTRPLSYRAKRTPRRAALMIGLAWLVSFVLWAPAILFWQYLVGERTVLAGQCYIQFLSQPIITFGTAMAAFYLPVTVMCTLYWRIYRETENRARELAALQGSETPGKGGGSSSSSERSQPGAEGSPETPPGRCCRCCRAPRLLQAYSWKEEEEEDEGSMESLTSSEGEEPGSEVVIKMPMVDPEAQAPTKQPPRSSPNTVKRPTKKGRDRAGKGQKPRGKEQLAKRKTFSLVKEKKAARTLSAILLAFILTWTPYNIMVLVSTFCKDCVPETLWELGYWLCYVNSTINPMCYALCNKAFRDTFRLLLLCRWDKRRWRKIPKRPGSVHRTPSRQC
Chain of 5-hydroxytryptamine receptor 2A (Homo sapiens) (P28223 whole entry, looked up): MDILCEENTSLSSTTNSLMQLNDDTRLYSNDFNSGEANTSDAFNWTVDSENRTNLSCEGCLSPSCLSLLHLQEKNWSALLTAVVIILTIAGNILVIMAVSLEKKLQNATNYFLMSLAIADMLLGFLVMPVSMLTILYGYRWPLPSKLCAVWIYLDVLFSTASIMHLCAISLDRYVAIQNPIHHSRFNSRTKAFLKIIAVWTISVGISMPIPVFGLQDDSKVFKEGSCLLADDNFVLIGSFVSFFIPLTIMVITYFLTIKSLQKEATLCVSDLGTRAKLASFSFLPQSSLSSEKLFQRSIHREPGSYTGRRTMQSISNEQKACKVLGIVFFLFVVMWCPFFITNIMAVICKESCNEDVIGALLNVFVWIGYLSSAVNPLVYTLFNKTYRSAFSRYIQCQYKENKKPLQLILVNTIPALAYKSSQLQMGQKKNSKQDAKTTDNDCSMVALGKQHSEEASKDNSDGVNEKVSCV
Chain of KiSS-1 receptor (Homo sapiens) (Q969F8 whole entry, looked up): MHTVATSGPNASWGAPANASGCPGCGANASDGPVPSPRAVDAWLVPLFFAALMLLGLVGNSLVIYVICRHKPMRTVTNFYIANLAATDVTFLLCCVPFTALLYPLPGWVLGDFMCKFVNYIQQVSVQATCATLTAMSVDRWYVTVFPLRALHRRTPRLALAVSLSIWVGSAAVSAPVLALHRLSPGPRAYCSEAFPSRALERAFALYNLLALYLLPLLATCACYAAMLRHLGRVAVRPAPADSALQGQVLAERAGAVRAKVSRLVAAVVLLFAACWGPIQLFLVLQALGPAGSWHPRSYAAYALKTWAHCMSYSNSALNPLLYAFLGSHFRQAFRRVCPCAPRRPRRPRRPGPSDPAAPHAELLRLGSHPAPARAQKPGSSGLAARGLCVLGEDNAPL
Chain of D(2) dopamine receptor (Homo sapiens) (P14416 whole entry, looked up): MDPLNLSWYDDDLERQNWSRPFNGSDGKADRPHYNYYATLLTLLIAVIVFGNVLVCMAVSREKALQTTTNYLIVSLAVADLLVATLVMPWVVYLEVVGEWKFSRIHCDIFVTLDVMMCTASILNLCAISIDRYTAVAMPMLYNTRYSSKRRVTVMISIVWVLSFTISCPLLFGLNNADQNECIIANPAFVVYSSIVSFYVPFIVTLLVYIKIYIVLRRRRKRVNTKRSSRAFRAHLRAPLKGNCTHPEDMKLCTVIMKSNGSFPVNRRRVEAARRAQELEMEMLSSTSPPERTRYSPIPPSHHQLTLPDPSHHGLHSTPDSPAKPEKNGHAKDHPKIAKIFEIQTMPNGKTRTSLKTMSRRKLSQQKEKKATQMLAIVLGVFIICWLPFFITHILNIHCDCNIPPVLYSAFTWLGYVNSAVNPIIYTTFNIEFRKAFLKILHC
Chain of Gonadotropin-releasing hormone receptor (Homo sapiens) (P30968 whole entry, looked up): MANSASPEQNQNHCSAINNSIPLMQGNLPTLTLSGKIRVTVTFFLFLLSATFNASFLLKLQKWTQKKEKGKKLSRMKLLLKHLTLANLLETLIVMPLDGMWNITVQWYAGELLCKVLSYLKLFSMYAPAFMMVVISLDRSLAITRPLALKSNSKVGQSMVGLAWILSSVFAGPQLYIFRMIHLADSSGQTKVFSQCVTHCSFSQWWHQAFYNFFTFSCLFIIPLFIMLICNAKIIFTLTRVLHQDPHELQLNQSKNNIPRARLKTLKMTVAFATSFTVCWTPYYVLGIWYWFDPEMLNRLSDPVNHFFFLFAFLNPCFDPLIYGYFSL
Chain of Beta-2 adrenergic receptor (Homo sapiens) (P07550 whole entry, looked up): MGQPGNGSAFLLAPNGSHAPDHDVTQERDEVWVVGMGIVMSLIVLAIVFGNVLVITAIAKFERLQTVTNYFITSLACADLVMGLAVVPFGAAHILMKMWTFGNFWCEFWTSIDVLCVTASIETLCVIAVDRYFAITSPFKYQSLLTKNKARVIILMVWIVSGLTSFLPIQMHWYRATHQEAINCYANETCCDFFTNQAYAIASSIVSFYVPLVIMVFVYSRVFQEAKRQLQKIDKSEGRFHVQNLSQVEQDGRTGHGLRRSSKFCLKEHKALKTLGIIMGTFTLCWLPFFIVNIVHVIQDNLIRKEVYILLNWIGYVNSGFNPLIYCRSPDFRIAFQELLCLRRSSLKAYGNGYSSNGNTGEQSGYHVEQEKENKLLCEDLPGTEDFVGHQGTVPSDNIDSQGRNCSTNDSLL

As to `CCN(Cc1cccc(S(=O)(=O)O)c1)c1ccc(C(=C2C=CC(=[N+](CC)Cc3cccc(S(=O)(=O)O)c3)C=C2)c2ccc(O)cc2S(=O)(=O)[O-])cc1`, the Potency result in [1], in [2], in test [6], in [7], in test [8] and in [9] was “inactive” in each case. The Potency entry in [10] is “inactive”. Moreover, the results for the Potency in test [3], in test [4] and in [5] were 24.8 µM (active), 24.8 µM (active) and 11.1 µM (active), respectively.
As for `CCCCCCCC/C=C/CCCCCCCC1=NCCN1CCO`, the Potency result in [1], in test [2], in test [11], in test [4], in test [5] and in test [12] was “inactive” in each case. Moreover, the Potency entry in test [7], in [9], in test [13], in test [14] and in test [15] was “inactive” each time.
For `CCCCc1oc2ccccc2c1C(=O)c1cc(I)c(OCCN(CC)CC)c(I)c1`, the Potency entry in [1], in test [2], in test [16], in test [5], in [12] and in [13] was “inactive” throughout. The Potency result in test [17], in test [14] and in test [15] was “inactive” each time.
For the compound `CCCCCCCCCO`, the Potency result in test [1], in test [2], in [16], in test [5], in [12] and in test [6] was “inactive” throughout. The Potency entry in [7], in [8], in test [9], in test [10], in test [13] and in [15] was “inactive” each time. Also, the Potency in test [14] was 43.3 µM (active).
Regarding `O=C1CN(/N=C/c2ccc([N+](=O)[O-])o2)C(=O)N1`, the Potency entry in [1], in test [2], in [16], in [5], in [13] and in test [17] was “inactive” in each case. Moreover, in test [15], the Potency result is “inactive”. Besides, the Potency entry in test [14] was “inactive and 68.6 µM (active)”.
For the compound `CNCCCN1c2ccccc2CCc2ccccc21`, the Potency entry in [1], in test [2], in test [16], in test [12] and in [10] was “inactive” throughout.
With `O=C(CCCN1CCC(O)(c2ccc(Cl)cc2)CC1)c1ccc(F)cc1`, the Potency entry in test [1], in test [2], in test [16], in test [5], in test [12] and in test [9] was “inactive” in each case. In addition, the Potency result in [10], in [13] and in test [17] was “inactive” in each case.
As for `O=C(c1ccccc1)c1ccccc1`, the Potency entry in test [1], in test [2], in test [16], in test [5], in test [12] and in test [6] was “inactive” in each case. Moreover, the Potency entry in test [7], in [8], in test [18], in test [9], in test [10] and in [13] was “inactive” in each case. The Potency result in test [14] and in [15] was “inactive” throughout.
On to `O=C1c2ccccc2C(=O)c2c(O)c(O)cc(O)c21`, for which the Potency result in test [1], in test [2], in [11], in test [19], in test [3] and in test [4] was “inactive” in each case. Further, the Potency result in [5], in [6], in test [7], in [8], in test [18] and in test [13] was “inactive” each time. The Potency result in test [14] and in test [15] was “inactive” each time.
On to `CN1[C@@H]2CC[C@@H]1CC(OC(=O)C(CO)c1ccccc1)C2` (stereo not given in full), for which the Potency result in test [1], in [2], in test [16], in [9], in test [10] and in test [13] was “inactive” in each case.
In the case of `O=C(OCCOCCOCCOC(=O)c1ccccc1)c1ccccc1`, the Potency result in [1], in test [2], in test [11], in test [19], in test [3] and in [4] was “inactive” throughout. The Potency result in test [5], in test [12], in test [7], in test [8], in test [18] and in test [13] was “inactive” throughout. The Potency result in test [17] and in test [14] was “inactive” each time.
Regarding `CN(C)C(=N)N=C(N)N`, the Potency entry in [1], in [2], in test [16], in test [5], in test [12] and in test [9] was “inactive” each time. The Potency entry in test [10], in [13], in [17], in [14] and in test [15] was “inactive” in each case.
On to `O=C(O)c1cn(C2CC2)c2cc(N3CCNCC3)c(F)cc2c1=O`, for which the Potency entry in test [1], in test [2], in [5], in test [9], in test [10] and in test [14] was “inactive” in each case. Also, in test [15], the Potency result is “inactive”.
Turning to `COC(=O)C1=C(C)NC(C)=C(C(=O)OC)C1c1ccccc1[N+](=O)[O-]`, the Potency result in [1], in [2], in test [16], in test [5], in test [12] and in test [9] was “inactive” throughout. The Potency entry in test [13] and in test [14] was “inactive” throughout. Also, the Potency in test [15] was 68.7 µM (active) and inactive.
Consider `CC(=O)Nc1ccc(O)cc1`, for which the Potency entry in test [1], in test [2], in [9], in [10], in test [13] and in test [14] was “inactive” each time. In addition, in [15], the Potency entry is “inactive”.
Regarding `CCOC(=O)c1ccccc1C(=C1C=C(Br)C(=O)C(Br)=C1)c1cc(Br)c(O)c(Br)c1`, the Potency result in test [1], in test [2], in test [11], in [19], in test [3] and in test [4] was “inactive” each time. For the same compound, the Potency entry in test [7], in [18], in test [13], in [14] and in test [15] was “inactive” throughout.
In the case of `Clc1ccccc1CN1CCc2sccc2C1`, the Potency entry in test [1], in test [2], in test [16], in [9], in test [17] and in [14] was “inactive” in each case. For the same compound, the Potency entry in [15] is “inactive”.
